The supplement of paper PMC6555819

test system: PXR homodimer (NR concentration 270 nM); assay: PBM binding z-score (relative to random genomic background probes); higher = stronger binding; sequences stand for … in GC…GCGATTGACAGCGTAGAATGAAGG
In short: (§1)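 Custom Agilent 4×180K protein-binding microarrays carried double-stranded probes, each with a 34-nt variable region. These regions held direct-repeat seeds, single-nucleotide variants, half-site ablations and random human genomic background sequences. Ligand-free nuclear receptor dimers were incubated on the arrays for 1 h, antibodies against each partner (one per run) detected binding, and scanned fluorescence was regression-normalized. Binding z-scores take the random background probes as reference.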

Sequence	PBM binding z-score
GCTGCTAGGTCAGGTTGGTCAGCCAACGGGTACG	-0.305
CATACAGGGTCAGCTAGGACAGAGTAGGGACGGC	0.128
GCATATAGGTAATACAAGGTGCAAGTCCGATTGT	0.191
TCTATTAGTTGAATGGCAACCGACGAGTCCGTTT	0.892
CAAACTTGGTCACGAAAGGTCAAAGTCGAATGAC	1.66
GCTTGTAGATCAAGGTTAAGACAGACTAAGCTAA	-0.263
CCGAGCAGGCCAGGGTCACTCAAGCATTTCGCTT	-0.479
ACTAGCAGGCCAAGGGTCACACAAGATTAGTCCG	0.101
TTACCACGGTGAAAGGTCGTTGATGCACGCCTTG	0.446
GCTAGCAGGCCATTTGTGTCACTCAATGACGGGC	-0.552
ATCTCTAGGTTAGACTCAGTTCAGTGAAGAACGC	2.69
CGAACTAGGTCAGAACAGGACAGGGAAGGATGAT	0.31
CGTCAAAGTTCAACTAAGGTATCGTAAAGCACGC	3.7
TGATATAGGTAAATGCTAGGTGAAAGTCCGATCT	0.293
CGTCACAGTTCAAGGTAACGTAACAGAAAGCAGC	0.75
CCTACTGGGCCATCAGGTCCTTGATATCAACGTT	-0.404
TCTTGTAGATCAATAGGAGGTTAAGAAAGATCGA	0.557
CCGACTGGGGAATAAGGTTACCATAAGCCAGCCC	0.0229
CCAGACAGGTGAGAAGGTTACTCAGCCTCGATTA	0.133
GGAACGAGGGCAGGTTGATAGCAGAGTTTGATGG	0.636

Sequence	PBM binding z-score
ATCGAAAGGTGGAGGTGAGTATAGAGAAAGGGAA	0.659
GATACAGGGTCAGCTAGAGACCAGAGTATGGAAA	0.00163
TCTGCTAGGTCATTTGGTCAGCTAACGAGCTGCC	-0.592
CCTCGGAGGACAGAAGGTCAGAGATGTCCGCTTT	0.164
CCTAGTTGGTCAGGACGTCACACACCGGATATGA	0.484
ATCGAAAGATCGAAGGTGAGTATACCCACCCGAA	-0.598
CCGAGTAGGTTATGGGGCATTCTGGCAACGGTGA	0.0972
TCATATAGGTAAATGCTAGGTGAAGGTCCGATCT	0.475
CGTCGAAGTTCAACTAAGGTAACGTAAAGCACGC	2.7
TCGAGTAAGTTACCAATGGGGCATTCAGCTTTCT	-0.765
TCGAGTAGGTTACCAATGGGGCATTCGGCTTTCT	-0.566
GCTTGTAGATCAAGGTTAAGAATGACTAAGCTAA	-0.428
CTACCAAGGTGAACAAGGTCGTTGTTTACTATTC	1.16
CCTAGCATGCCAGGGTCACTCAAGCATTTCGCTT	-0.116
CGTCCAAGGTCAAAGGTAAGTGAAGAGATGACGG	0.799
CCTAGCAGCCCAATCTGGGTCACTCAAGGCTTGA	-0.803
CCTAGCAGGCCAATCTGGGTCACGCAAGGCTTGA	-0.572
GCGACTGGGGCAAAGCAGGTTACCAGAAGGTTGG	-0.469
CTCGAAAGGTGGGTTGAGGTGAGTATACGGATAA	0.754

test system: RARa:RXR (NR concentration 270 nM, RXRa partner concentration 90 nM); assay: as above
In short: as §1

Sequence	PBM binding z-score
GCTGCTAGGTCAGGTTGGTCAGCCAACGGGTACG	0.503
CATACAGGGTCAGCTAGGACAGAGTAGGGACGGC	3
GCATATAGGTAATACAAGGTGCAAGTCCGATTGT	0.538
TCTATTAGTTGAATGGCAACCGACGAGTCCGTTT	0.79
CAAACTTGGTCACGAAAGGTCAAAGTCGAATGAC	6.77
GCTTGTAGATCAAGGTTAAGACAGACTAAGCTAA	0.922
CCGAGCAGGCCAGGGTCACTCAAGCATTTCGCTT	3.47
ACTAGCAGGCCAAGGGTCACACAAGATTAGTCCG	4.6
TTACCACGGTGAAAGGTCGTTGATGCACGCCTTG	2.56
GCTAGCAGGCCATTTGTGTCACTCAATGACGGGC	-0.532
ATCTCTAGGTTAGACTCAGTTCAGTGAAGAACGC	1.13
CGAACTAGGTCAGAACAGGACAGGGAAGGATGAT	2.03
CGTCAAAGTTCAACTAAGGTATCGTAAAGCACGC	4.2
TGATATAGGTAAATGCTAGGTGAAAGTCCGATCT	0.178
CGTCACAGTTCAAGGTAACGTAACAGAAAGCAGC	1.78
CCTACTGGGCCATCAGGTCCTTGATATCAACGTT	-0.307
TCTTGTAGATCAATAGGAGGTTAAGAAAGATCGA	1.04
CCGACTGGGGAATAAGGTTACCATAAGCCAGCCC	1.11
CCAGACAGGTGAGAAGGTTACTCAGCCTCGATTA	1.23
GGAACGAGGGCAGGTTGATAGCAGAGTTTGATGG	0.164

Sequence	PBM binding z-score
ATCGAAAGGTGGAGGTGAGTATAGAGAAAGGGAA	0.0317
GATACAGGGTCAGCTAGAGACCAGAGTATGGAAA	2.98
TCTGCTAGGTCATTTGGTCAGCTAACGAGCTGCC	2.1
CCTCGGAGGACAGAAGGTCAGAGATGTCCGCTTT	1.93
CCTAGTTGGTCAGGACGTCACACACCGGATATGA	-0.000234
ATCGAAAGATCGAAGGTGAGTATACCCACCCGAA	0.121
CCGAGTAGGTTATGGGGCATTCTGGCAACGGTGA	0.523
TCATATAGGTAAATGCTAGGTGAAGGTCCGATCT	0.786
CGTCGAAGTTCAACTAAGGTAACGTAAAGCACGC	3.02
TCGAGTAAGTTACCAATGGGGCATTCAGCTTTCT	0.11
TCGAGTAGGTTACCAATGGGGCATTCGGCTTTCT	0.111
GCTTGTAGATCAAGGTTAAGAATGACTAAGCTAA	0.94
CTACCAAGGTGAACAAGGTCGTTGTTTACTATTC	2.27
CCTAGCATGCCAGGGTCACTCAAGCATTTCGCTT	3.17
CGTCCAAGGTCAAAGGTAAGTGAAGAGATGACGG	5.9
CCTAGCAGCCCAATCTGGGTCACTCAAGGCTTGA	1.12
CCTAGCAGGCCAATCTGGGTCACGCAAGGCTTGA	2.17
GCGACTGGGGCAAAGCAGGTTACCAGAAGGTTGG	0.321
CTCGAAAGGTGGGTTGAGGTGAGTATACGGATAA	1.22
